# Screening results (PubChem BioAssay)
# Only some compounds are listed: those with a hit (about 0.81% of all), similar ones and a draw of the others.
# NR2F2 inh = NR2F2 (human) inhibition, primary screen; HEK293T NGFI-A luciferase reporter, luminescence; inhibition, % at 8.6 µM; 0.7% of 370,000 active;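 active = inhibition above a per-plate cutoff, mean inhibition of test wells between control levels plus 3 SD, cut at about 38% in these data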;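 note: cells cotransfected with COUP-TFII expression vector driving the NGFI-A reporter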
# NCOA1 inh = inhibitors of human steroid receptor coactivator 1 (SRC1); Q15788; HEK293 GAL4-SRC1 luciferase reporter, luminescence; inhibition, % at 3.6 µM; 0.12% of 360,000 active; AID 588354;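 active = inhibition above the campaign mean plus 3 SD, with each screening campaign given its own cutoff, cut at about 60% in these data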
# NR5A2 inv ag = suppresses constitutive activity of human LRH-1; 0.13% of 360,000 active; inhibition, % at 3.6 µM; AID 602396; O00482; HEK293T StAR-luciferase reporter, LRH-1 transfected, 24 h;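 active = inhibition above the mean inhibition of all tested compounds plus 3 SD, cut at about 73% in these data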
# NCOA3 inh = human NCOA3 inhibition; HEK293 GAL4-SRC3 luciferase reporter, luminescence; Q9Y6Q9; inhibition, % at 3.6 µM; 0.17% of 360,000 active; AID 588352;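 active = inhibition above a per-campaign cutoff, the mean of all compounds plus 3 SD, cut at about 60% in these data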;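 note: higher means less SRC3-driven luciferase light from the GAL4 reporter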
# SRC2 inh = inhibits human steroid receptor coactivator 2; Q15596; HEK293 GAL4-SRC2 luciferase reporter, luminescence; inhibition, % at 9 µM; 0.17% of 370,000 active;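 active = inhibition above the mean inhibition of all tested compounds plus 3 SD, set per campaign, cut at about 52% in these data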
# Gal4-VP16 ctr = counter-screen for COUP-TFII antagonists: inhibitors of VP16; inhibition, % at 8.5 µM; shares compounds with NR2F2 inh; HEK293 Gal4-VP16 luciferase reporter, luminescence; 25% of 2,500 active; in the data active = inhibition above about 13%
# COUP-TFII conf = COUP-TFII (NR2F2) inhibition, confirmation assay; shares compounds with NR2F2 inh; 45% of 2,500 active; AID 687008; inhibition, % at 8.5 µM; HEK293 NGFI-A luciferase reporter, luminescence;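 active = mean inhibition over three repeats above a set limit taken from the earlier primary screen, cut at about 38% in these data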
# Hits are given with their value; i = inactive; nt = no result given.
SMILES,NR2F2 inh,NCOA1 inh,NR5A2 inv ag,NCOA3 inh,SRC2 inh,Gal4-VP16 ctr,COUP-TFII conf
Cc1sc2ncnc(NCCc3ccc(S(N)(=O)=O)cc3)c2c1C,65.5,i,i,i,i,i,61.2
Cn1nc(CC(=O)Nc2ccc3c(c2)OCCO3)c2ccccc2c1=O,68,i,i,i,i,i,53
CN(C)c1ccc(NC(=S)c2ccccn2)cc1,42,i,i,i,i,i,38
COc1ccc(NS(=O)(=O)c2ccc3c(c2)OCCO3)cc1OC,57.2,i,i,i,i,i,39.7
CN(C)S(=O)(=O)c1ccc(Cl)c(NC(=O)COC(=O)CN2C(=O)NC(C)(C)C2=O)c1,i,i,i,i,i,nt,nt
O=C(CN1C(=O)c2ccc([N+](=O)[O-])cc2C1=O)Nc1nccs1,i,i,i,i,i,nt,nt
COc1ccc(C(=O)N2CCN(C3CCC(c4ccccc4)CC3)CC2)cc1OC (centres undefined),41,i,i,i,i,i,i
Cc1ccc(C(=O)C[n+]2ccc3ccccc3c2)cc1,i,i,i,i,i,nt,nt
CC1=CC(=O)C(C(C)C)=C/C1=N\OS(=O)(=O)c1ccccc1,81.9,nt,nt,nt,nt,i,i
Cc1ccc(-c2nc(-c3ccccn3)no2)cc1,72,i,i,i,75,60,78
Nc1cc[n+](CC(=O)c2ccc3c(c2)OCCO3)cc1,39.7,i,i,i,i,i,i
COc1ccc(C(=O)N2CCc3c([nH]c4ccccc34)C2C(F)(F)F)cc1 (centres undefined),i,i,i,i,i,nt,nt
CCN(CC)CCNc1ccc(CO)c2oc3cc(Cl)ccc3c(=O)c12,i,i,i,i,i,nt,nt
Cc1ccc(-n2c(C)cc(C(=O)NS(=O)(=O)c3ccc(C)cc3)c2C)cc1,i,i,i,i,i,nt,nt
COc1ccc(OC)c(NC(=O)C2CCN(Cc3cnn(-c4ccccc4)c3-n3cccc3)CC2)c1,i,i,i,i,i,nt,nt
O=C(NCc1ccccc1)[C@]1(C(F)(F)F)C[C@H](CCc2ccccc2)CCCO1,i,i,i,i,i,nt,nt
O=C(O)CCCN1C(=O)/C(=C\c2ccco2)SC1=S,44.0,i,i,i,i,50.4,i
CN=C1NC(=O)/C(=C\c2cc(C)n(-c3ccccc3F)c2C)S1,i,nt,nt,nt,nt,nt,nt
CC(Oc1ccc(Br)cc1Cl)C(=O)Nc1ccncc1 (centres undefined),44.7,i,i,i,i,i,i
c1ccc(CCc2nn3c(-c4ccncc4)nnc3s2)cc1,51,68,i,i,i,i,i
COC(=O)C1=C(CN2CCc3ccccc32)NC(=O)NC1c1cc(C)ccc1C (centres undefined),i,i,i,i,i,nt,nt
Cc1ccc(NC(=O)c2cc(C)n(-c3cccc(C)c3)c2C)cc1,37.8,i,i,i,i,i,37.6
CCOC(=O)N1CCC(NC(=O)C2CCCN(Cc3nc(-c4cccc(C)c4)oc3C)C2)CC1 (centres undefined),42,i,i,i,i,i,i
CCc1nc(NCc2ccccn2)c2oc3ccccc3c2n1,39.0,i,i,i,i,i,i
O=C(Nc1ccc(Oc2ccccc2)cc1)C1CCCN1S(=O)(=O)c1cccc2cccnc12 (centres undefined),42,nt,nt,nt,i,i,i
SMILES,NR2F2 inh,NCOA1 inh,NR5A2 inv ag,NCOA3 inh,SRC2 inh,Gal4-VP16 ctr,COUP-TFII conf
S=C(N/N=C/c1ccc(Cl)cc1)N1CCOCC1,i,i,i,i,i,nt,nt
COC(=O)Cc1ccc(NC(=O)c2ccc(C(C)(C)C)cc2)cc1,94.7,i,i,i,83.2,83.1,93.5
S=C(NCCCc1cnc[nH]1)NCCCN(Cc1ccc(Cl)cc1)c1ccc(Br)cn1,37.8,i,94.0,i,i,i,i
Cc1ccc(NC(=O)c2cccnc2)cc1S(=O)(=O)N1CCOCC1,i,i,i,i,i,nt,nt
O=C(CCc1nc2ccccc2c(=O)[nH]1)N1CCN(c2ccccc2Cl)CC1,i,i,i,i,i,nt,nt
CC(C)(C)c1ccc(/C=C(\c2nc3ccccc3[nH]2)S(=O)(=O)c2ccccc2)cc1,nt,i,i,i,nt,nt,nt
COC(=O)C1C(c2ccccc2)C(C(=O)N2CCOCC2)C1c1ccccc1 (centres undefined),i,i,i,i,i,nt,nt
CS(=O)(=O)c1ccc(C(=O)N2CCN(Cc3ccccc3)CC2)cc1,i,i,i,i,i,nt,nt
Cn1c(CN2CCCCC2)nc2cc(NC(=O)c3cccc(Br)c3)ccc21,49,i,i,i,i,i,i
